Pf Dd2 inh = inhibitors of Plasmodium falciparum Dd2 growth; P. falciparum Dd2 growth, SYBR Green, 72 h; actives 4.3% (n = 120,000); Potency, µM (series often up to 28.9 µM), most hits filed as inhibitors; active means well fitted inhibition curve with a large enough effect; further: nearly all actives have a fitted effect of over 65% in size
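Infected erythrocytes (Dd2, 0.3% parasitemia, 2.5% hematocrit final) are added to compound in RPMI-1640/Albumax II medium, grown 72 h at 37C in low oxygen, then lysed with saponin/Triton-X containing SYBR Green and read by fluorescence.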
Each line names hits and unclear results; the compound was inactive in the other large screens; ! = a repeat was not active. Only a selection was taken, and hits are over-represented in it overall.

COc1cc(OC)c(OC)cc1CN1CCc2nc(N3CCN(C)CC3)[nH]c(=O)c2CC1	none
COc1ccc(F)cc1CN1CCc2[nH]cnc2C1c1cccc(C#N)c1 (stereo not drawn)	Pf Dd2 inh 5.6µM
Cn1c(=O)n(C)c2cc(N3CCCC3)c(NC(=O)Nc3ccccc3)cc21	none
N#C/C(=C/c1ccc(Cl)cc1Cl)c1nc2ccccc2c(=O)[nH]1	none
COc1ccc(Nc2ncc(-c3ccccc3OC)c3c2OCC3)cc1	none
COc1ccc(C(NC(=O)c2cccc(OC(F)F)c2)C2CC(O)C2)cn1 (stereo not drawn)	none
COC(=O)[C@H](NC(=O)[C@@]1(O)C[C@@H](O)[C@H](O)[C@@H](NC(=O)Nc2ccc(OC(F)(F)F)cc2)C1)C(C)C	none
COc1ccc(CNC(=O)CSc2nc(-c3ccc(OC)cc3)cc(C(F)(F)F)n2)cc1	none
Cc1cnc(CCNC(=O)c2n[nH]c(=O)c3ccccc23)n1C1CCCCC1	Pf Dd2 inh 7.94µM
CS(=O)(=O)N1CCC(C2CCN(Cc3ccc(C#N)cc3)C2)CC1 (stereo not drawn)	none
Cc1nc(-c2ccccc2)n(Cc2nc(-c3ccccc3)oc2C)c(=O)c1CCO	none
CC(C)(C)NC(=O)CCSc1nc(-c2ccc3c(c2)OCO3)cc(C(F)(F)F)n1	none
COc1ccccc1CC(=O)N1CCCc2ncc(C(=O)N3CCCC[C@@H]3Cc3ccccc3)cc21	Pf Dd2 inh 7.9µM
O=C(NCc1ccncc1)c1ccc(-c2ccc(N3CCCCC3)nc2)cc1	none
COc1ccccc1Cc1nc2ccccc2nc1SCC(=O)N1CCCCC1	none
CCOc1ccc(NC(=O)c2c(C)oc3nc(C)nc(N4CCCC4)c23)cc1	none
CCC(=O)N1CCc2cc(CNS(=O)(=O)c3cccs3)ccc21	none
Cc1cccc(-c2noc([C@@H]3Cc4nc[nH]c4CN3C(=O)Nc3cccc(C#N)c3)n2)c1	none
CCC(=O)N1CC(=O)Nc2ccc(C)cc2C1c1ccc(F)cc1 (stereo not drawn)	none
Cc1ccc(CN2CCOC[C@H]2c2nc(C(C)(C)C)co2)cc1	none
O=C(c1ccsc1)N1CCC(N2CC3CC(C2)[C@H]2CCCC(=O)N2C3)CC1 (stereo partly drawn)	none
Cc1ccc(CN2C(=O)c3ccccc3Sc3ccc(C(=O)NCCCN4CCOCC4)cc32)cc1	none
CCN(CC)c1ccc2nc3c(=O)n(C)c(=O)n(C)c3nc2c1	none
CC(=O)N1Cc2ccccc2CC2(CCN(Cc3ccccn3)C2)C1 (stereo not drawn)	none
CCN1CCN(c2cc(C)c3cc(NC(=O)c4ccc(OC)c(OC)c4)ccc3n2)CC1	Pf Dd2 inh 2.8µM
O=C(NCCN1CCCCC1)c1ccc(Cn2c(SCc3cccc(F)c3)nc3cccnc32)cc1	Pf Dd2 inh 7.9µM
COc1ccc(-c2cn3c(n2)sc2cc(C(=O)N4CCCCC4)ccc23)cc1	none
Cc1ccc(NC(=O)NCCc2ncc(C)n2C2CCC2)cc1C	none
Cc1ccc(N2C(=O)[C@@H]3C[C@@H](NC(=O)c4cccn4C)CCN3C2=O)cc1	none
O=C(NC1CCCC1)c1ccc2c(c1)N(Cc1ccccc1Cl)C(=O)c1ccccc1S2	none
O=C(NCc1ccccc1F)c1ccc(CSc2nc3cccnc3n2Cc2ccccc2)cc1	none
COc1ccc(NC(=O)CSc2nc3c(c(=O)[nH]2)CCC3)cc1	none
Cc1ccc(C)c(C(=O)NCc2nnc3cc(-c4nc(C(C)C)no4)ccn23)c1	none
O=C(Cc1ccccc1)Nc1sc2c(c1C(=O)Nc1ccccc1Cl)CCC2	none
Cc1cc(-c2nc3ccncc3[nH]2)c(C)[nH]1	Pf Dd2 inh 20µM!
CCOC(=O)c1c(NC(=O)COc2ccc(Br)cc2)sc2c1CCCC2	none
c1cc2nc(C3CCNC3)[nH]c2cn1 (stereo not drawn)	none
O=C(c1ccc(C2CCCNC2)cc1)N1CCC(N2CCCC2)CC1 (stereo not drawn)	none
O=C(c1cnccn1)N1CCN2C(=O)NC[C@H]2C1	none
COc1cccc(-c2noc(CC3CCN(C(=O)c4ccc(N(C)C)cc4)CC3)n2)c1	Pf Dd2 inh 5µM
COc1ccccc1CC(=O)N1CCCc2ncc(C(=O)NC(c3ccccc3)c3ccccc3)cc21	none
COc1ccc(C(=O)N2C[C@@H](F)C[C@H]2C(=O)N2CCOCC2)cc1	none
COc1ccccc1N1CCN(c2ccc(-c3nc(-c4ccccc4C)no3)cc2[N+](=O)[O-])CC1	none
CCn1nccc1C(=O)N1CC(Oc2ccccc2-c2nc(CCOC)no2)C1	Pf Dd2 inh 4.5µM
CCOC(=O)C1=C(C)N=C2SC=C(CC(=O)N3CCC(C)CC3)N2C1c1cccc(OC)c1 (stereo not drawn)	none
Cc1cc2c(cc1C(=O)N1C[C@@H](CN(C)CCO)[C@@H](CO)C1)OCCO2	none
C=CCN1CCN(CC2(O)CCCN(Cc3cc(OC)ccc3F)C2=O)CC1 (stereo not drawn)	none
Cc1ccccc1C(=O)NC(C(=O)NCC(C)C)C1CCN(C(=O)CC(C)C)CC1 (stereo not drawn)	none
O=C(N[C@@H]1CN(Cc2ccccc2)C[C@H]1CO)c1ccco1	none
CN1CCC(N2CC3(CCC2=O)CCN(C(=O)c2ccccn2)CC3)C1 (stereo not drawn)	none
O=C(Cn1ccc2cc(S(=O)(=O)N3CCCC3)ccc21)NCc1ccccc1Cl	none
CCOC(=O)c1cccc(Nc2nc(C(=O)OCC)nc3ccccc23)c1	Pf Dd2 inh 7.9µM
Cc1ccc(S(=O)(=O)c2cn(Cc3ccccc3)c3cc(N4CCOCC4)c(F)cc3c2=O)cc1	Pf Dd2 inh 7.9µM
c1cc(-c2cc3c(ccn3Cc3ccncc3)c(N3CCOCC3)n2)cc(N2CCOCC2)c1	none
CC(C)(C)OC(=O)N1CC(c2ccccc2)C1	none
O=C(NCc1cccs1)c1ccc(Cn2c(SCc3cccc(F)c3)nc3cccnc32)cc1	none
CCOC(=O)c1ccc(CN(Cc2ccc(OC)cc2)S(=O)(=O)c2cccc(C(F)(F)F)c2)cc1	none
O=C(NCCC1CCN(C(=O)Nc2ccccc2)CC1)c1ccccc1F	none
COc1ccccc1C(=O)NC(=O)Nc1ccc(-n2nc(C(F)(F)F)cc2C(F)(F)F)cc1	Pf Dd2 inh 11µM
Cc1ccc2c(c1)N(C(=O)Cn1ccn3nc(-c4ccccc4)c(CO)c3c1=O)CCO2	none
Cc1nn2c(c1-c1ccccc1C(C)C)N(C(=O)c1ccnn1C)CCC2	none
CC(C)c1noc(-c2cn(C3CCN(C(=O)Cc4ccc(F)cc4)CC3)nn2)n1	none
O=C(NC1CCCC1)N1CCC2(C1)C(=O)N(CCc1ccccc1)c1ccccc12 (stereo not drawn)	Pf Dd2 inh 7.94µM!
O=S(=O)(c1cccc2ccccc12)N1CCN(c2ccc(Cl)c(Cl)c2)CC1	none
COc1ccc(C(=O)N2CCN(C(=O)c3nnn4c3COC(c3ccc(F)cc3)C4)CC2)cc1 (stereo not drawn)	none
CC(C)CCN1CCc2[nH]nc(C(=O)N(C)Cc3cccnc3)c2C1	none
CCOC(=O)N1CCc2c(sc3c2c(=O)n(-c2ccc(Cl)cc2)c(=O)n3CC(=O)c2ccc(F)cc2)C1	none
O=C1NCCCCCN(C(=O)Cc2cccc(F)c2)[C@H]2CCC[C@@H]12	none
CN1[C@@H](CCC(=O)N2CCOCC2)CNC(=O)[C@@H]2[C@H]1CCN2Cc1ccccc1	none
COCCNc1ncc(-c2ccc(N3CCOCC3)cc2)c2c1OCC2	none
Cn1c(CNC(=O)CC2CCN(S(C)(=O)=O)C2)nc2ccccc21 (stereo not drawn)	none
COc1ccccc1-c1ccnc(N[C@H]2CO[C@H]3[C@@H]2OC[C@@H]3NS(C)(=O)=O)n1	Pf Dd2 inh 14.1µM
CCOc1ccc(NC(=O)Cn2cc(S(=O)(=O)c3ccc(C)cc3)c(=O)c3cc(F)ccc32)cc1	none
Cc1ccc(-n2ncc(C(=O)NCCCN3CCc4ccccc4C3)c2C2CCN(C(=O)OC(C)(C)C)CC2)c(C)c1	Pf Dd2 inh 7.1µM
